From PubChem BioAssay (NCI)
“And” between values parts separate entries of the source, which are not always exact repeats. Equal entries are not always repeated. Compounds without any hit were thinned out: in the full panel of roughly 83,000, 20% have a hit.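 Growth was measured after 48 h exposure to one concentration of compound in 96-well plates. Values under 10 count as active.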 Values without a mark were called inactive. The source made the active and inactive calls.

How the values were obtained:
Assay in all cases: NCI-60 one-dose screen, 48 h (100 = growth as untreated, 0 = no growth, -100 = all killed)
Settings in all cases: 10 µM unless noted
NCI-H23 lung = system: NCI-H23 lung
NCI-H226 lung = system: NCI-H226 lung
NCI-H322M lung = system: NCI-H322M lung
HOP-62 NSCLC = system: HOP-62 NSCLC
NCI-H460 lung = system: NCI-H460 lung
HOP-92 NSCLC = system: HOP-92 NSCLC
NCI-H522 lung = system: NCI-H522 lung
A549/ATCC NSCLC = system: A549/ATCC NSCLC
786-0 renal = system: 786-0 renal
COLO 205 colon = system: COLO 205 colon
DU-145 prostate = system: DU-145 prostate
K-562 leukemia = system: K-562 leukemia
MALME-3M melanoma = system: MALME-3M melanoma
MDA-MB-231 breast = system: MDA-MB-231 breast
RXF 393 renal = system: RXF 393 renal
SF-268 CNS = system: SF-268 CNS
SF-295 CNS = system: SF-295 CNS
SF-539 CNS = system: SF-539 CNS
UACC-257 melanoma = system: UACC-257 melanoma
M14 melanoma = system: M14 melanoma

Structure (SMILES) | growth (NCI-H23 lung) | growth (NCI-H226 lung) | growth (NCI-H322M lung) | growth (HOP-62 NSCLC) | growth (NCI-H460 lung) | growth (HOP-92 NSCLC) | growth (NCI-H522 lung) | growth (A549/ATCC NSCLC) | growth (786-0 renal) | growth (COLO 205 colon) | growth (DU-145 prostate) | growth (K-562 leukemia) | growth (MALME-3M melanoma) | growth (MDA-MB-231 breast) | growth (RXF 393 renal) | growth (SF-268 CNS) | growth (SF-295 CNS) | growth (SF-539 CNS) | growth (UACC-257 melanoma) | growth (M14 melanoma)
N#CSc1c[nH]c2ccc(/C=C/C(=O)/C=C(/C=C/c3ccc4[nH]cc(SC#N)c4c3)OB(F)F)cc12 | -28.3% (active) | -66.1% (active) | 94.9% | 14.7% | 3.07% (active) | -74.1% (active) | -69.7% (active) | 4.65% (active) | -46.5% (active) | -63.9% (active) | 1.62% (active) | -27.2% (active) | -32.6% (active) | -35.9% (active) | -64.4% (active) | 2.42% (active) | 35.7% | -13.2% (active) | -29.8% (active) | -39.9% (active)
C[C@@H]1O[C@@H](O[C@H]2[C@@H](OC(=O)[C@]34CCC(C)(C)C[C@H]3C3=CC[C@@H]5[C@@]6(C)C[C@H](O)[C@H](O[C@@H]7O[C@H](CO)[C@@H](O)[C@H](O)[C@H]7O)[C@@](C)(CO)[C@@H]6CC[C@@]5(C)[C@]3(C)C[C@H]4O)OC[C@@H](O)[C@@H]2O)[C@H](O)[C@H](O[C@@H]2OC[C@@H](O)[C@H](O[C@@H]3OC[C@](O)(CO)[C@H]3O[C@@H]3OC[C@@H](O)[C@H](O)[C@H]3O)[C@H]2O)[C@H]1O[C@@H]1OC[C@](O)(CO)[C@H]1O | 48.7% | 99.2% | 56.4% | 74% | 110% | 103% | 29.8% | 50.2% | 46.9% | 2.01% (active) | 78.5% | 58.2% | 89.9% | 74.1% | 70.7% | 85.7% | 62.3% | 85.5% | 56.2% | 75.9%
Cc1ccc(C(=O)Nc2nc3c(s2)CN(Cc2ccccc2)CC3)cn1 | 80.5% | 88.8% | 92.9% | 88.5% | 101% | 97.5% | 65.9% | 75.4% | 85.1% | 87.4% | 98% | 36.8% | 87.1% | 100% | 102% | 91% | 89.6% | 103% | 92.9% | 79.9%
O=C(/C=C/c1ccc([N+](=O)[O-])cc1)c1ccccc1 | 93.2% | 85% | 102% | 83% | 105% | 75.9% | 70.4% | 83.3% | 89.1% | 87.2% | 97.3% | 44.1% | 107% | 102% | 91.1% | 92% | 93.4% | 92.3% | 89.1% | 92.2%
C#CCn1cnc2cnc(Nc3cccc(NC(=O)CCl)c3)nc21 | -8.25% [6.25 µM] (active) | -26% [6.25 µM] (active) | 10.4% [6.25 µM] | 4.26% [6.25 µM] (active) | -13.4% [6.25 µM] (active) | 12.6% [6.25 µM] |  | -51.3% [6.25 µM] (active) | 2.39% [6.25 µM] (active) | -57.3% [6.25 µM] (active) | 17.1% [6.25 µM] | 4.47% [6.25 µM] (active) | 28.1% [6.25 µM] | 14.6% [6.25 µM] | -27.5% [6.25 µM] (active) | 6.9% [6.25 µM] (active) | 16.1% [6.25 µM] | -0.618% [6.25 µM] (active) | 1.35% [6.25 µM] (active) | -49.1% [6.25 µM] (active)
CCOC(=O)c1cc2c(n1Cc1cc(OC)cc(OC)c1Br)-c1nc(NC(C)=O)sc1CCC2 | 73.2% | 71.3% | 80.2% | 80.4% | 82.2% | 46.6% | 53.5% | 42.8% | 78% | 82.2% | 89.3% | 81.4% | 122% | 74.7% | 61% | 67.1% | 76.4% | 85.6% | 53% | 84.9%
COc1c(NC=O)c2c(c([N+](=O)[O-])c1OC)C(=O)OC2 | 113% and 97.9% | 110% and 103% | 98.1% | 99.2% and 104% | 115% and 99.9% | 103% and 92.8% | 98.7% and 112% | 95.8% and 101% | 106% | 108% and 114% | 130% and 119% | 125% and 102% |  | 104% and 89.8% | 113% and 105% | 112% and 105% | 109% and 96.4% | 120% and 87.3% | 97.4% and 111% | 104% and 100%
